# Columns and labels:
# [1] = molecular target: Sphingosine kinase 1 (Homo sapiens) (UniProt Q9NYA1); settings: at 1 µM;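 note: mean SPHK1 inhibition value reported from the GSK PKIS kinase panel screen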
# [2] = molecular target: T1, Sphingosine kinase 2 (Homo sapiens) (UniProt Q9NRA0); settings: at 0.1 µM
# T1 sequence (whole entry): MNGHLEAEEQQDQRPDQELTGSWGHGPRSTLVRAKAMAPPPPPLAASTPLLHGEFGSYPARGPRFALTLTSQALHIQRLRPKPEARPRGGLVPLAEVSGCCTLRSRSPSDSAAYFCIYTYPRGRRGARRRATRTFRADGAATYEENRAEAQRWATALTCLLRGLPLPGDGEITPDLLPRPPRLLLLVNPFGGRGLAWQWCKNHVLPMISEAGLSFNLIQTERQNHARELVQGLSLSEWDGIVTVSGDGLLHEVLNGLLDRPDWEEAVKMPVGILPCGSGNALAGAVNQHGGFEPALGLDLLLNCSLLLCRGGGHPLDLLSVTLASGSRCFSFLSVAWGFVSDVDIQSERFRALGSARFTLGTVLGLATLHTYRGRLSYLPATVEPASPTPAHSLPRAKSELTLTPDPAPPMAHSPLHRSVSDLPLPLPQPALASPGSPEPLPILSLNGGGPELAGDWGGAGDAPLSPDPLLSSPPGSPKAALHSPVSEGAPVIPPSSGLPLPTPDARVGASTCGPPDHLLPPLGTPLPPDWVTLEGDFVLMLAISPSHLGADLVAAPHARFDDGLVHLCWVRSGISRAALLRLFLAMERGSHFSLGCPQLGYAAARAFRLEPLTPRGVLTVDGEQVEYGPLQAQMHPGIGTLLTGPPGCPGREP
# [3] = molecular target: T1, Sphingosine kinase 2 (Homo sapiens); settings: at 1 µM
# [4] = molecular target: Casein kinase II subunit alpha (Homo sapiens) (UniProt P68400); settings: at 0.1 µM
# Sequence of Casein kinase II subunit alpha (Homo sapiens) (P68400 whole entry, looked up): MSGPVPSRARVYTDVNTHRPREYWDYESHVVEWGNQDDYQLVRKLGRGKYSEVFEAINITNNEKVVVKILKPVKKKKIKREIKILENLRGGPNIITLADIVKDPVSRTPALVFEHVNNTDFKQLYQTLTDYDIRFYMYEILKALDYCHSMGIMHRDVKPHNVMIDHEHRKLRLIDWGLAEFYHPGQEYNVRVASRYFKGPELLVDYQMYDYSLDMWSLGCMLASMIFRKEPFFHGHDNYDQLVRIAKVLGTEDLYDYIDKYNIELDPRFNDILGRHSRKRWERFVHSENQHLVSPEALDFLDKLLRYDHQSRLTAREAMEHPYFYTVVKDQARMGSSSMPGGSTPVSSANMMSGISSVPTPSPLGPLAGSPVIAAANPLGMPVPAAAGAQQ
# [5] = molecular target: Casein kinase II subunit alpha (Homo sapiens) (UniProt P68400); settings: at 1 µM
# [6] = molecular target: T2, Inhibitor of nuclear factor kappa-B kinase subunit alpha (Homo sapiens) (UniProt O15111); settings: at 0.1 µM
# T2 sequence (whole entry): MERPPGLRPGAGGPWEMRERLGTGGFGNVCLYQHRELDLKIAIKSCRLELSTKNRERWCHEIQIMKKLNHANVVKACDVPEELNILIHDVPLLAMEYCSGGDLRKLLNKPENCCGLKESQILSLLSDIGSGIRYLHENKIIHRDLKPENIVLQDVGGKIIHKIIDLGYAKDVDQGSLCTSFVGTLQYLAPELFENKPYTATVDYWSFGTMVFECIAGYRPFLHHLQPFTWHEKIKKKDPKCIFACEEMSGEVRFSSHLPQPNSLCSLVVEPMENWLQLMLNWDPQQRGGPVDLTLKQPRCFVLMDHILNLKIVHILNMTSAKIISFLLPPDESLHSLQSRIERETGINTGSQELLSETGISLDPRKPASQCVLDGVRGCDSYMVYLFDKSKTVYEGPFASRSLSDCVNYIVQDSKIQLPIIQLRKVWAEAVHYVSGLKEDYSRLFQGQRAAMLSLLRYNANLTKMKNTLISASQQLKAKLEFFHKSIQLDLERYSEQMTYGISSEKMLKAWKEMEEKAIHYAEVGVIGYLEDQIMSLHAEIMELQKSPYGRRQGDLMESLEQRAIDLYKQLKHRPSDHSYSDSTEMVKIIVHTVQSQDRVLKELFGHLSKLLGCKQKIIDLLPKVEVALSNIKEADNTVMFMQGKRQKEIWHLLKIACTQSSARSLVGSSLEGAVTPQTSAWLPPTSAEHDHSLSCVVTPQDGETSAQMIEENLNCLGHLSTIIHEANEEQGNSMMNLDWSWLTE
# [7] = molecular target: T2, Inhibitor of nuclear factor kappa-B kinase subunit alpha (Homo sapiens); settings: at 1 µM
# [8] = molecular target: T3, Inhibitor of nuclear factor kappa-B kinase subunit beta (Homo sapiens) (UniProt O14920); settings: at 0.1 µM
# T3 sequence (whole entry): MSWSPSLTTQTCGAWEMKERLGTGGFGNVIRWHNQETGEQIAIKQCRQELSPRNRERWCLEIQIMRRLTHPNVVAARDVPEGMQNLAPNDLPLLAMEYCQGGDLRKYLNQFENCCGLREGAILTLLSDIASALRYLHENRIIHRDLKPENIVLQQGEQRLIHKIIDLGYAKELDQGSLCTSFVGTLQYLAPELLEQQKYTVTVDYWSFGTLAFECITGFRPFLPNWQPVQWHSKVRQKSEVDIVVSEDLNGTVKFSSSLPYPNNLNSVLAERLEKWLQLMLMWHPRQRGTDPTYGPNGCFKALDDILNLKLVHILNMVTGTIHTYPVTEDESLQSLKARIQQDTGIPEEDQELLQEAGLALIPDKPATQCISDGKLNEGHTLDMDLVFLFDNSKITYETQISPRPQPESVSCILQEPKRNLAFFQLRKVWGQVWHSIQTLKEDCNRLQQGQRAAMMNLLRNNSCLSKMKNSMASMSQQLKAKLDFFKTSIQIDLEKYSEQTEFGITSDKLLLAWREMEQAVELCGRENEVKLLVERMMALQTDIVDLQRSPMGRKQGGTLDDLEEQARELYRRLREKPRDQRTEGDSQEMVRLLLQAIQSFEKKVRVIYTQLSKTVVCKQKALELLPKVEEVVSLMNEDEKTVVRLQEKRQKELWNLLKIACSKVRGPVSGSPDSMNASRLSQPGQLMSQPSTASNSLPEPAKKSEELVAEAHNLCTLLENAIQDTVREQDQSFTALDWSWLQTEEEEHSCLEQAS
# [9] = molecular target: T3, Inhibitor of nuclear factor kappa-B kinase subunit beta (Homo sapiens); settings: at 1 µM
# [10] = molecular target: T4, Inhibitor of nuclear factor kappa-B kinase subunit epsilon (Homo sapiens) (UniProt Q14164); settings: at 0.1 µM
# T4 sequence (whole entry): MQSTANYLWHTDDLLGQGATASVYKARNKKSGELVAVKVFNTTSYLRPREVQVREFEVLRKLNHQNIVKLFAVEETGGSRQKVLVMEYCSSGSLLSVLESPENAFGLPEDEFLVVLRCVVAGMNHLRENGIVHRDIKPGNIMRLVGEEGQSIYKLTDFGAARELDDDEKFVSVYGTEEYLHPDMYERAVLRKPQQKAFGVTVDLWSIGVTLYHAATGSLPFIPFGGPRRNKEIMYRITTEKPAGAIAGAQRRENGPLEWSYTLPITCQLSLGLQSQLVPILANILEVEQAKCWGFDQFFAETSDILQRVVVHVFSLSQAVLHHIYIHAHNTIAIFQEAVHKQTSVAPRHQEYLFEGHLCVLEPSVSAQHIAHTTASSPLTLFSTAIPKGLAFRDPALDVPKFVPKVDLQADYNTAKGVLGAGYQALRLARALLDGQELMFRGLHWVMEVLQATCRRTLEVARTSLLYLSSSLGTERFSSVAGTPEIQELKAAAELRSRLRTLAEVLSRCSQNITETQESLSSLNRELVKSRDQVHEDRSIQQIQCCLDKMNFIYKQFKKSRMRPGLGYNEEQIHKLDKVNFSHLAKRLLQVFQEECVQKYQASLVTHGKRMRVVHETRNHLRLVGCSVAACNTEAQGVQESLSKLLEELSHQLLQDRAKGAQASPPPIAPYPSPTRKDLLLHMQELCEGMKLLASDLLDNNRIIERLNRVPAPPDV
# [11] = molecular target: T4, Inhibitor of nuclear factor kappa-B kinase subunit epsilon (Homo sapiens); settings: at 1 µM
# [12] = molecular target: T5, Serine/threonine-protein kinase Nek1 (Homo sapiens) (UniProt Q96PY6); settings: at 0.1 µM
# T5 sequence (whole entry): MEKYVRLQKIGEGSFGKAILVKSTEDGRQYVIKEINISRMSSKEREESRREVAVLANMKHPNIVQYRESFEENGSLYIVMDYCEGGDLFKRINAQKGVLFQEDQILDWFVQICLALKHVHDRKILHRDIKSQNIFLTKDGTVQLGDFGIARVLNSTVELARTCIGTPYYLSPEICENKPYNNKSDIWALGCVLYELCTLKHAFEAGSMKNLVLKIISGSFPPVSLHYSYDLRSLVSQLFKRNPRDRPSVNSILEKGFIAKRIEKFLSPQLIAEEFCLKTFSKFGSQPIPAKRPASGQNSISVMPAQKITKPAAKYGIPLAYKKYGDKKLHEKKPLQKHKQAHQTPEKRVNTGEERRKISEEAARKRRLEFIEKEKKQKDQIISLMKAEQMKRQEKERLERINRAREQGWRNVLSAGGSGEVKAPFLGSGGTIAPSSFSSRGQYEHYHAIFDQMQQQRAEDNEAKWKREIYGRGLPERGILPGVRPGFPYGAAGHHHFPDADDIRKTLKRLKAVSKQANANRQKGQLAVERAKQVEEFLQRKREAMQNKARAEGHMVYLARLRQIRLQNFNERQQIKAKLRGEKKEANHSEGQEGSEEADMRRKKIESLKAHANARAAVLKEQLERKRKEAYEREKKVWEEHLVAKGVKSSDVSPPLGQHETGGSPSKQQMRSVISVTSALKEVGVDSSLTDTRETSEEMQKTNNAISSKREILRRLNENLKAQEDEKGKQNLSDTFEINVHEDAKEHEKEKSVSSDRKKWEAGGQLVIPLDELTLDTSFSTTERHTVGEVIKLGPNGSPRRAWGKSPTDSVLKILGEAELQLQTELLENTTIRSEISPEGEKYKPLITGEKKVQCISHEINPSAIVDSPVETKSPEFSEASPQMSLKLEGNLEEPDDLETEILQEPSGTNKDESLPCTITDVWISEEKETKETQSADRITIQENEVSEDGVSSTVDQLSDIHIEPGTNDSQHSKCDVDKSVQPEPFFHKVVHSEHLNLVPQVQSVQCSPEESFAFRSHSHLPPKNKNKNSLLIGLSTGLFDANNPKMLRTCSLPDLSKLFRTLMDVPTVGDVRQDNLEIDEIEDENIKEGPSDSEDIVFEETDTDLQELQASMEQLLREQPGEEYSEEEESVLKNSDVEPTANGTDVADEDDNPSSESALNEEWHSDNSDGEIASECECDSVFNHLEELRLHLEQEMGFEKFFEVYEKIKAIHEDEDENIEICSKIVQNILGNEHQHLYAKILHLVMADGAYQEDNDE
# [13] = molecular target: T5, Serine/threonine-protein kinase Nek1 (Homo sapiens); settings: at 1 µM
# [14] = molecular target: T6, Serine/threonine-protein kinase Nek2 (Homo sapiens) (UniProt P51955); settings: at 0.1 µM
# T6 sequence (whole entry): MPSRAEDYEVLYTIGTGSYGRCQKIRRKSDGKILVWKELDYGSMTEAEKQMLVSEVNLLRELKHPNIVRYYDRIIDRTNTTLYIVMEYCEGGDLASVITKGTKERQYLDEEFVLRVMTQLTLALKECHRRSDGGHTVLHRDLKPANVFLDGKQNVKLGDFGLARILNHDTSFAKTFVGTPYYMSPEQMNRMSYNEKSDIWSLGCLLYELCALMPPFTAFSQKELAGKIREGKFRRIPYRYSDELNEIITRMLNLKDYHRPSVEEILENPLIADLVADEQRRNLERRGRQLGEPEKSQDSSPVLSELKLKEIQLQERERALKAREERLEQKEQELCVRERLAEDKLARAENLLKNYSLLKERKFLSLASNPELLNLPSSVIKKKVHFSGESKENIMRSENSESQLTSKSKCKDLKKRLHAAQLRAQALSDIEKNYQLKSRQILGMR
# [15] = molecular target: T6, Serine/threonine-protein kinase Nek2 (Homo sapiens); settings: at 1 µM
# [16] = molecular target: Serine/threonine-protein kinase Nek6 (Homo sapiens) (UniProt Q9HC98); settings: at 0.1 µM
# Sequence of Serine/threonine-protein kinase Nek6 (Homo sapiens) (Q9HC98 whole entry): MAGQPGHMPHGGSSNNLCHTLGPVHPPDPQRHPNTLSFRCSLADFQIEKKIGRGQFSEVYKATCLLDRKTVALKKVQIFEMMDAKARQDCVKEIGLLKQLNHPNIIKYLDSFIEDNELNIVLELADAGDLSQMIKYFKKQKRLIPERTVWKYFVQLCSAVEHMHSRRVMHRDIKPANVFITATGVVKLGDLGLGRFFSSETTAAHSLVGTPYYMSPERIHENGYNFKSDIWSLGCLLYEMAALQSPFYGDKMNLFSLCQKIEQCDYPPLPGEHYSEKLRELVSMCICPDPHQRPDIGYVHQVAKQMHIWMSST
# [17] = molecular target: Serine/threonine-protein kinase Nek6 (Homo sapiens) (UniProt Q9HC98); settings: at 1 µM
# [18] = molecular target: Serine/threonine-protein kinase Nek7 (Homo sapiens) (UniProt Q8TDX7); settings: at 0.1 µM
# Sequence of Serine/threonine-protein kinase Nek7 (Homo sapiens) (Q8TDX7 whole entry, looked up): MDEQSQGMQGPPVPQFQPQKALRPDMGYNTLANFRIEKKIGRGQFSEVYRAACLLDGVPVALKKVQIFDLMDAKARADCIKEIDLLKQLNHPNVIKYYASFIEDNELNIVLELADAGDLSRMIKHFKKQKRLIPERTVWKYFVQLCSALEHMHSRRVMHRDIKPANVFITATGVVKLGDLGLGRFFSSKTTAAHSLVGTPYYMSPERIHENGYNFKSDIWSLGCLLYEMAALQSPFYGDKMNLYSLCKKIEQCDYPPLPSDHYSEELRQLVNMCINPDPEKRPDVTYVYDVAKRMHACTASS
# [19] = molecular target: Serine/threonine-protein kinase Nek7 (Homo sapiens) (UniProt Q8TDX7); settings: at 1 µM
# [20] = molecular target: T7, Serine/threonine-protein kinase Nek9 (Homo sapiens) (UniProt Q8TD19); settings: at 0.1 µM;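 note: reported value is the mean percent inhibition of NEK9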
# T7 sequence (whole entry): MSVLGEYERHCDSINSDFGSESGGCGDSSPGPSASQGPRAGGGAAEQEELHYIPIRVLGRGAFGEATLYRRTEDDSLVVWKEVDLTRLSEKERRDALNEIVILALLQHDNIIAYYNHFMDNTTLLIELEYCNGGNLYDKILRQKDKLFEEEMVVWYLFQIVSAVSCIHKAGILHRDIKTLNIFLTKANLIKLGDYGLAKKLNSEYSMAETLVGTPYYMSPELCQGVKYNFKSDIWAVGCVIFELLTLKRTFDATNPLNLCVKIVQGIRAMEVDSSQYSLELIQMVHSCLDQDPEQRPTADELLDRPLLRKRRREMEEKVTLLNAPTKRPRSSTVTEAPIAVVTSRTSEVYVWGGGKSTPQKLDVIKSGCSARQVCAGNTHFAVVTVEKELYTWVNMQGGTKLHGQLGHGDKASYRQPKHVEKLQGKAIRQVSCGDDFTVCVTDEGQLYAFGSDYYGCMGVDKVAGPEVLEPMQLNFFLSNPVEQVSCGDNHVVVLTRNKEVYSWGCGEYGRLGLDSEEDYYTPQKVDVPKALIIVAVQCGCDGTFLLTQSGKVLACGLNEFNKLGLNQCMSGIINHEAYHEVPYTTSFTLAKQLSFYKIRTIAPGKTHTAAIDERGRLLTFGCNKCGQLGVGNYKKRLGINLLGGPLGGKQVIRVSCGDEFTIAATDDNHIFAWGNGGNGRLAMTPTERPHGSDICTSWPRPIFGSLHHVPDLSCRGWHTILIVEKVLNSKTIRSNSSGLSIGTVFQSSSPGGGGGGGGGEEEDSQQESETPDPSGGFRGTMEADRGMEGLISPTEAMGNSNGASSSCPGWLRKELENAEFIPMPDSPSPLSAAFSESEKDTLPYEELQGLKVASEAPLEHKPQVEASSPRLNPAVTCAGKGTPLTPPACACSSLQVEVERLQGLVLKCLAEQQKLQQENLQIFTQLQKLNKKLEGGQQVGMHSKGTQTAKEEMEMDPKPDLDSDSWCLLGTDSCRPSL
# Sequence of Sphingosine kinase 1 (Homo sapiens) (Q9NYA1 whole entry): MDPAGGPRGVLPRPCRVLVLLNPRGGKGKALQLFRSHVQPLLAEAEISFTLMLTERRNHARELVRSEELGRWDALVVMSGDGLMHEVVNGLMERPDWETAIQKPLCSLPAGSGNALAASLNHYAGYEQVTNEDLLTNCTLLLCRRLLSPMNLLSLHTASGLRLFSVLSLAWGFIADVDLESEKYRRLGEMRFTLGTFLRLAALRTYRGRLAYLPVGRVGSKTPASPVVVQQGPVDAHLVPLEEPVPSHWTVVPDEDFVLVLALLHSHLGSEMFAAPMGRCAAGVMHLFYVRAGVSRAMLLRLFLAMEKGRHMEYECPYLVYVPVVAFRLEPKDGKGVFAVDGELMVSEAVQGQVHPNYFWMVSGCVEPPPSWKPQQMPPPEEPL
smiles,measurement,setting,value
NC(=O)c1sc(-n2cnc3ccccc32)cc1OCc1ccccc1Br,inhibition,[1],-0.07%
same,inhibition,[2],1.77%
same,inhibition,[3],0%
same,inhibition,[4],5.03%
same,inhibition,[5],5.76%
same,inhibition,[6],4.61%
same,inhibition,[7],7.53%
same,inhibition,[8],4.02%
same,inhibition,[9],5.66%
same,inhibition,[10],8.4%
same,inhibition,[11],6.21%
same,inhibition,[12],1.75%
same,inhibition,[13],2.24%
same,inhibition,[14],4.32%
same,inhibition,[15],3.39%
same,inhibition,[16],-0.26%
same,inhibition,[17],2.86%
same,inhibition,[18],3.33%
same,inhibition,[19],9.69%
same,inhibition,[20],8.49%
